Active and inactive are the calls of the source. Rule for the calls: active = hit-call score of the fitted dose curve at least 0.9, where 1 is the maximum; inactive = score below 0.9.
Assay: CCTE_Padilla_ZF_Score.Craniofacial: CCTE's 144 Hour Post-fertilization zebrafish Assay Score for Craniofacial Malformation, Padilla Lab (AID 2284405)
Method: CCTE_Padilla_ZF_Phenotype_Score is a whole embryo, multiplexed assay using zebrafish ova exposed for 144 hours post fertilization on a 96-well plate.CCTE_Padilla_ZF_Score.Craniofacial is one of one assay component(s) measured or calculated from the CCTE_Padilla_ZF_Phenotype_Score assay. It is designed to make measurements of zebrafish development as detected with brightfield microscopy of developing zebrafish embryos.Data from the assay component CCTE_Padilla_ZF_Score.Craniofacial was analyzed into 1 assay endpoints. This assay endpoint, CCTE_Padilla_ZF_Score.Craniofacial, was analyzed in the positive analysis fitting direction relative to DMSO as the negative control and baseline of activity. Using a type of viability reporter, gain-of-signal activity can be used to understand changes in developmentals as they relate to the whole embryo. To generalize the intended target to other relatable targets, this assay endpoint is annotated to the zebrafish development intended target family, where the subfamily is craniofacial morphogenesis.
Zebrafish husbandry: Wild type adult zebrafish (Danio rerio; undefined outbred stock obtained from Aquatic Research Organisms, Hampton, NH, 03842) were housed in an AAALAC-approved animal facility at 28C with a 14:10 h light: dark cycle (lights on at 08:30 h). Adult fish (2-3 females per male; density = 15-20 adults per tank) were kept in one of several 9-liter (L) flow-through colony tanks (Aquaneering Inc., San Diego, CA). All adults in a colony tank were placed in a 2 L (static) breeding tank (Aquatic Habitats, Apopka, FL) one hour prior to light onset. Typically, adults from two to three colony tanks were mated on the same day. Two hours after light onset the adults were returned to the colony tank. All embryos were gathered from each breeder tank, pooled, and placed in a 28C water bath for 2 h, followed by two washes with 0.06% bleach (v/v) in 10% Hanks' Balanced Salt Solution (13.7 mM NaCl 0.54 mM KCl, 25 uM Na2HPO4, 130 uM CaCl2 100 um MgSO4 and 420 um NaHCO3,), hereafter referred to as Hanks' solution, for 5 min in order to remove any residual bacteria or fungi. Immediately following washing, the embryos were examined, and healthy embryos were separated from dead or unfertilized eggs and moved into fresh Hanks'. Chemical exposures: Zebrafish embryos were exposed in 96-well plates. Between 6- and 8-hours post fertilization (hpf), healthy embryos (with chorions) were transferred, one embryo per well, into 96 well (0.5 mL) microtiter plates (Cell Culture-Treated, Flat-Bottom Microplate 96 well [Corning Costar, Kennebunk, ME; Cat 09-761-145]) filled with 200 uL of Hanks' solution. A random number generator was used to assign the order in which the rows of embryos were plated in 96 well plates each week. After plating, the embryos were dosed with 0.8 uL of the chemical dosing solution then immediately sealed with AlumaSeal II (Excel Scientific Inc, Victorville, CA) to prevent volatilization of the chemicals, and then placed in a leakproof secondary container. These containers were placed in an incubator maintained on a 14:10 h light: dark cycle at 26C for rearing. On 5 dpf, live larvae were gently moved out of the plate with test chemicals and into a new 96 well mesh plate (Millipore Corp., Bedford, MA) with just the Hanks' solution. Once within the mesh well plate, the animals were rinsed with 400 uL of fresh Hanks' three times, and then the plates were covered with a non-adhesive material (Microseal A, BioRad, Hercules, CA), plate lid added, and then plate sides wrapped in Parafilm (PM992, Bermis Company, Neenah, WI), and returned to the incubator. […]

| SMILES | outcome | AC50 |
| --- | --- | --- |
| CN(C(=O)C(F)(F)C(F)(F)C(F)(F)F)[Si](C)(C)C | inactive |  |
| C=CC(=O)OCC(F)(F)C(F)(F)C(F)(F)C(F)(F)C(F)(F)C(F)(F)C(F)(F)C(F)F | inactive |  |
| C=CC(=O)OCCC(F)(F)C(F)(F)C(F)(F)C(F)(F)F | inactive |  |
| OCC(O)CC(F)(F)C(F)(F)C(F)(F)C(F)(F)C(F)(F)C(F)(F)C(F)(F)C(F)(F)F (stereo not given) |  | 15.7 µM (active) |
| O=C(O)C(F)(F)OC(F)(F)C(F)(F)OC(F)(F)C(F)(F)OC(F)(F)F | inactive |  |
| O=C(F)C1(F)C(F)(F)C(F)(F)C(F)(F)C(F)(F)C1(F)F | inactive |  |
| COC(F)(C(F)F)C(F)(F)F (stereo not given) | inactive |  |
| NC(O)(C(F)(F)F)C(F)(F)F | inactive |  |
| OCC(O)CC(F)(F)C(F)(F)C(F)(F)C(F)(F)F (stereo not given) | inactive |  |
| FC(F)(F)C(F)(F)C(F)(F)C(F)(F)C(F)(F)C(F)(F)C(F)(F)CCI | inactive |  |
| O=C(O)C(F)(F)C(F)(F)C(F)(F)C(F)(F)C(F)(F)C(F)(F)C(F)F | inactive |  |
| FC(F)(F)C(F)(F)C(F)(F)CC1CO1 (stereo not given) | inactive |  |
| CNS(=O)(=O)C(F)(F)C(F)(F)C(F)(F)C(F)(F)C(F)(F)C(F)(F)C(F)(F)C(F)(F)F |  | 85.1 µM (active) |
| O=C(Cl)C(F)(F)C(F)(F)C(F)(F)C(F)(F)C(F)(F)C(F)(F)F | inactive |  |
| O=S(=O)(OCC(F)(F)F)C(F)(F)C(F)(F)C(F)(F)C(F)(F)F | inactive |  |
| NC(=O)C(F)(F)C(F)(F)C(F)(F)C(F)(F)C(N)=O | inactive |  |
| CO[Si](C)(CCC(F)(F)C(F)(F)C(F)(F)C(F)(F)C(F)(F)C(F)(F)F)OC | inactive |  |
| O=S(=O)(O)CCC(F)(F)C(F)(F)C(F)(F)C(F)(F)F | inactive |  |
| O=S(=O)(O)CCC(F)(F)C(F)(F)C(F)(F)C(F)(F)C(F)(F)C(F)(F)C(F)(F)C(F)(F)F | inactive |  |
| O=S(=O)(Cl)C(F)(F)C(F)(F)C(F)(F)C(F)(F)C(F)(F)C(F)(F)C(F)(F)C(F)(F)F | inactive |  |

| SMILES | outcome | AC50 |
| --- | --- | --- |
| OCC(F)(F)C(F)(F)C(F)(F)C(F)(F)C(F)(F)C(F)(F)CO |  | 80.4 µM (active) |
| O=C(O)C(F)(F)C(F)(F)C(F)(F)OC(F)(C(F)(F)F)C(F)(F)F | inactive |  |
| OCC(F)(F)C(F)(F)C(F)(F)CO | inactive |  |
| OCCCCC(F)(F)C(F)(F)C(F)(F)C(F)(F)F |  | 39.4 µM (active) |
| O=C(O)C(F)(F)C(F)(F)C(F)(F)OC(F)(F)F | inactive |  |
| O=C(O)C(F)(F)C(F)(F)C(F)(F)C(=O)O | inactive |  |
| OCC(F)(F)C(F)(F)C(F)(F)C(F)(F)C(F)(F)C(F)(F)C(F)(F)C(F)(F)CO | inactive |  |
| OC(O)C(F)(F)C(F)(F)F | inactive |  |
| O=C(O)CCC(F)(F)C(F)(F)C(F)(F)C(F)(F)C(F)(F)C(F)(F)C(F)(F)F | inactive |  |
| NC(=O)C(F)(F)C(F)(F)C(F)(F)C(F)(F)C(F)(F)C(F)(F)C(F)(F)F | inactive |  |
| C=C(C)C(=O)OCC(F)(F)C(F)(F)C(F)(F)C(F)F | inactive |  |
| CCOC(=O)CC(=O)C(F)(F)C(F)(F)F | inactive |  |
| C[Si](Cl)(Cl)CCC(F)(F)C(F)(F)C(F)(F)C(F)(F)C(F)(F)C(F)(F)F | inactive |  |
| C=CC(=O)OCC(F)(F)C(F)(F)C(F)(F)COC(=O)C=C | inactive |  |
| NCC(F)(F)C(F)(F)C(F)(F)C(F)(F)C(F)(F)C(F)(F)C(F)(F)C(F)(F)F | inactive |  |
| O=C(Cl)C(F)(F)C(F)(F)C(F)(F)C(F)(F)C(F)(F)C(F)(F)C(F)(F)F | inactive |  |
| NS(=O)(=O)C(F)(F)C(F)(F)C(F)(F)C(F)(F)C(F)(F)C(F)(F)F |  | 2.66 µM (active) |
| OCCCC(F)(F)C(F)(F)C(F)(F)C(F)(F)C(F)(F)C(F)(F)C(F)(F)C(F)(F)F | inactive |  |
| NC(=O)C(F)(F)C(F)(F)C(F)(F)F | inactive |  |
| CCN(CCO)S(=O)(=O)C(F)(F)C(F)(F)C(F)(F)C(F)(F)C(F)(F)C(F)(F)C(F)(F)C(F)(F)F | inactive |  |

— PubChem BioAssay (EPA / NIEHS)
